Results as given in PubChem BioAssay.
Activity calls are given as the source filed them. Unless noted, no rule for the calls is given here.

Key:
[1] = resazurin metabolic signal in HepG2 cells – cell-based, resazurin fluorescence, 24 h, PK04 Diversity Set, profiling panel (AID 1172); conditions: HepG2 viability, higher = more signal
[2] = budding yeast growth changes without added modifier – OD600, strain BY4716, 24 h, basal condition, primary screen (AID 1173); conditions: S. cerevisiae BY4716 growth, OD600, 24 h; higher = more signal, called active from +8 up or from −8 down
[3] = viability profiling in MM1S myeloma cells – cell-based, resazurin fluorescence, basal, 24 h, PK04 Diversity Set, profiling panel (AID 1174); conditions: higher = more signal, called active from +8 up or from −8 down;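 also: MM1S multiple myeloma cell line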
[4] = target: Dihydroorotate dehydrogenase (quinone), mitochondrial (Plasmodium falciparum (isolate 3D7)) (UniProt Q08210); test: inhibition of P. falciparum DHODH – biochemical, C-terminal His tag, absorbance 600 nm, primary screen (AID 1175); conditions: PfDHODH enzyme, DCIP absorbance 600 nm; higher = more signal, called active from +8 up or from −8 down;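 also: recombinant parasite enzyme with a five histidine tag at its C terminus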
Chain of Dihydroorotate dehydrogenase (quinone), mitochondrial (Plasmodium falciparum (isolate 3D7)) (Q08210 whole entry, looked up): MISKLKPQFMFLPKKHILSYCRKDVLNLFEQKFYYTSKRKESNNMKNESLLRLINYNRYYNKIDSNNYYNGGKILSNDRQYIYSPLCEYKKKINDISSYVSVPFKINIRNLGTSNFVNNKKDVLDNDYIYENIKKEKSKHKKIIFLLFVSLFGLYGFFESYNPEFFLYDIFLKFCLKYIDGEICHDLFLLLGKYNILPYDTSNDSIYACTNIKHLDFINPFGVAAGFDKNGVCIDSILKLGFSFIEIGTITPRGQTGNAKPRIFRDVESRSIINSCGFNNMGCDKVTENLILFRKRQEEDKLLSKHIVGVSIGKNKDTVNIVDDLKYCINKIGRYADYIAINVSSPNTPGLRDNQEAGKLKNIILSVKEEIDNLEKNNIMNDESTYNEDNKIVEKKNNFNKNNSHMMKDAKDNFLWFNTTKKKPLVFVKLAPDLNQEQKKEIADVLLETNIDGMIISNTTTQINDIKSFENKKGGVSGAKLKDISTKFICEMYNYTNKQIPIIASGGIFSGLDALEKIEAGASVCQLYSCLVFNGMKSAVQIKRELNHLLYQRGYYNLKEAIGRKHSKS

[5] = inhibition of PAO1 biofilm formation – strain PAO1, LB-PBS medium, absorbance 600 nm, primary screen (AID 1176); conditions: P. aeruginosa PAO1 growth/biofilm, A600, 12 h; higher = more signal
[6] = growth modulation of vineyard yeast isolate – strain RM11-1a, OD600, basal, 24 h, primary screen (AID 1177);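 also: cultures grown under basal conditions with no added stressor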; conditions: S. cerevisiae RM11-1a growth, OD600, 24 h; higher = more signal, called active from +8 up or from −8 down
[7] = growth of efflux-deficient E. coli DRC39 – strain DRC39, OD650, 24 h, E. coli filamentation inducers, primary screen (AID 1178);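 also: growth measured as culture turbidity by optical density at 650 nm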; conditions: E. coli DRC39 acrAB, higher = more signal, called active from +8 up or from −8 down
[8] = growth of efflux-deficient E. coli DRC39 – strain DRC39, OD650, 48 h, E. coli filamentation inducers, primary screen (AID 1179);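 also: screen aims at cell division blockers that make cells filament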; conditions: E. coli DRC39 delta-acrAB growth, higher = more signal, called active from +8 up or from −8 down
[9] = viability profiling in RPMI8226 myeloma cells – cell-based, resazurin fluorescence, basal, 24 h, PK04 Diversity Set, profiling panel (AID 1180); conditions: higher = more signal;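 also: RPMI8826 multiple myeloma cell line at 5000 cells per well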
[10] = target: E3 ubiquitin-protein ligase XIAP (Homo sapiens) (UniProt P98170); test: small molecules binding XIAP protein – biophysical, small-molecule microarray, fluorescence 635 nm, primary screen (AID 1181); conditions: higher = more signal;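 also: score merges 667 nm emission and signal to noise over triplicate slides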
Chain of E3 ubiquitin-protein ligase XIAP (Homo sapiens) (P98170 whole entry, looked up, the tested form may be a part): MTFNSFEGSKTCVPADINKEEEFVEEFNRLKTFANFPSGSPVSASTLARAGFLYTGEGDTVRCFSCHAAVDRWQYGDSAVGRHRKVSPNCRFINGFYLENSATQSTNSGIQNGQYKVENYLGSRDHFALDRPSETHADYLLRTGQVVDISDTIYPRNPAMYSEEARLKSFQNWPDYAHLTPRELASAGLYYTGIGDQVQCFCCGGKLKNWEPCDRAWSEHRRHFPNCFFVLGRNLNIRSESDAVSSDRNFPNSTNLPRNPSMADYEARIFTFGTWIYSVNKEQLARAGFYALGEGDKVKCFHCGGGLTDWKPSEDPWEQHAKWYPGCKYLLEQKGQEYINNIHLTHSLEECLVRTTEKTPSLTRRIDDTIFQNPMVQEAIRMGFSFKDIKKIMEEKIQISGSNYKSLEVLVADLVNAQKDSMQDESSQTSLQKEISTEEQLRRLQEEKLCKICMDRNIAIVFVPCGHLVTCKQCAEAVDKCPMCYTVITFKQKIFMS

[11] = tested on: XIP peptide (Xip251-270) binding; test: XIP fragment 251-270 binding compounds – biochemical, small-molecule microarray, fluorescence 635/667 nm, 0.1 µg/mL protein, primary screen (AID 1182); conditions: fluorescent protein binding, 635 nm, higher = more signal, called active from +8 up or from −8 down
XIP peptide (Xip251-270) = test: compounds binding XIP fragment 251-270 – biochemical, small-molecule microarray, fluorescence 635/667 nm, 0.5 µg/mL protein, primary screen (AID 1183); conditions: fluorescence 635 nm, higher = more signal
[12] = blood-stage malaria parasite viability loss – strain 3D7, DAPI fluorescence, 100 nL, primary screen (AID 1184);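 also: parasites grown inside human red blood cells in medium with human serum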; conditions: P. falciparum 3D7 growth, 3 d, higher = more signal
[13] = target: Homeobox protein Hox-A13 (Mus musculus) (UniProt Q62424); test: disruptors of Hoxa13 oligonucleotide interaction – biochemical, fluorescence polarization, labeled oligonucleotide, primary screen (AID 1185); conditions: Hoxa13:DNA binding, 15 min, higher = more signal, called active from +8 up or from −8 down
Chain of Homeobox protein Hox-A13 (Mus musculus) (Q62424 whole entry, looked up): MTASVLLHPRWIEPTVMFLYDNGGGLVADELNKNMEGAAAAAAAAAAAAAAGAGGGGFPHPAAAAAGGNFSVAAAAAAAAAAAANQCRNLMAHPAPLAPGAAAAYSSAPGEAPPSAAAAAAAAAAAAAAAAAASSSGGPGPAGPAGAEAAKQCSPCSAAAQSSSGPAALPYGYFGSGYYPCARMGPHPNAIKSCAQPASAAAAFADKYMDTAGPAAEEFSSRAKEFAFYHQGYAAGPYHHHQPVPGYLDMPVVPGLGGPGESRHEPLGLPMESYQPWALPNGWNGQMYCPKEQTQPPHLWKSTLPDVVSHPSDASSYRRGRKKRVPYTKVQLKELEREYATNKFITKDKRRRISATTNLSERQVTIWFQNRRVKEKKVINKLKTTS

[14] = blockers of DNA damage checkpoint Chk1 activation – imaging, HeLa, hydroxyurea, phospho-Chk1 antibody, percent positive cells, primary screen (AID 1186); conditions: hydroxyurea-induced phospho-Chk1 immunofluorescence imaging, higher = more signal
[15] = blockers of DNA damage checkpoint Chk1 activation – imaging, HeLa, hydroxyurea, phospho-Chk1 nuclear intensity, primary screen (AID 1187); conditions: hydroxyurea-induced phospho-Chk1 immunofluorescence imaging, higher = more signal

SMILES	z-score [1]	z-score [2]	z-score [3]	composite z-score [4]	z-score [5]	z-score [6]	z-score [7]	z-score [8]	z-score [9]	composite z-score [10]	composite z-score [11]	composite z-score (XIP peptide (Xip251-270))	z-score [12]	z-score [13]	z-score [14]	z-score [15]
[N-]=[N+]=NCc1ccccc1C[C@@]1(C(=O)NCC(O)CO)N=C(c2ccc(OCCCO)cc2)O[C@@H]1c1ccccc1 (some centres undefined)	-1.07	-2.07 (inactive)	-0.243 (inactive)	-0.0675 (inactive)	0.466 (inactive)	0.355 (inactive)	1.39 (inactive)	0.322 (inactive)	-0.645	0.19	0.691 (inactive)	0.684	-2.03	-4.12 (inactive)	-0.0558 (inactive)	0.274 (inactive)
COC(=O)C[C@H]1O[C@@H](CCc2ccccc2)[C@@H](C)[C@@H]1[Si](C)(C)c1ccc(OC)cc1	0.294	-0.938 (inactive)	-0.229 (inactive)	0.656 (inactive)	-0.529 (inactive)	0.725 (inactive)	-0.0089 (inactive)	-1.12 (inactive)	-0.206	0.152	-0.633 (inactive)	-0.919	-1.63	-4.56 (inactive)	0.0465 (inactive)	0.33 (inactive)
CS(=O)(=O)CCOC(=O)C1=CC(CCCO)=CC(c2ccc(CN3CCCC3)cc2)N(Cc2cccc(OC(F)(F)F)c2)C=C1C(=O)OCCS(C)(=O)=O (centres undefined)	-0.207	-3.9 (inactive)	-0.527 (inactive)	-1.03 (inactive)	1.24 (inactive)	1.01 (inactive)	0.669 (inactive)	0.399 (inactive)	0.0703	-0.24	0.211 (inactive)	0.584	-2.79	-1.82 (inactive)	0.157 (inactive)	1.28 (inactive)
[N-]=[N+]=Nc1ccccc1[C@H]1OC(c2ccc(OCCCO)cc2)=N[C@@]1(CCS(=O)(=O)c1ccccc1)C(=O)NCc1ccccc1	0.614	-0.008 (inactive)	-0.548 (inactive)	0.44 (inactive)	0.441 (inactive)	-0.22 (inactive)	-0.0211 (inactive)	-0.77 (inactive)	-0.129	0.0623	0.273 (inactive)	0.774	-2.48	-1.99 (inactive)	0.517 (inactive)	0.227 (inactive)
CC1CC/C=C\[C@H]2OC34C=CCN(Cn5nnc6ccccc65)C(=O)[C@H]3N(CCCCCO)C(=O)[C@@H]4C2C(=O)O1 (some centres undefined)	0.786	0.0153 (inactive)	-0.88 (inactive)	0.374 (inactive)	0.193 (inactive)	0.0538 (inactive)	0.67 (inactive)	0.434 (inactive)	0.796	-0.148	-0.369 (inactive)	-0.745	-0.585	-3.77 (inactive)	-0.749 (inactive)	-0.2 (inactive)
C=CCC(OC(C)=O)[C@@H]1[C@@H](N(Cc2ccc(-c3cccc(C(F)(F)F)c3)o2)C(=O)Cc2ccc(OC)cc2)c2cc(OCCCO)ccc2N1C(=O)c1ccc2ccccc2c1 (some centres undefined)	-0.29	-1.44 (inactive)	0.598 (inactive)	0.165 (inactive)	-0.841 (inactive)	0.0979 (inactive)	0.751 (inactive)	0.489 (inactive)	0.187	0.144	0.397 (inactive)	0.0642	-2.16	-2.43 (inactive)	0.171 (inactive)	0.284 (inactive)
COC(=O)C(CC#Cc1ccc2c(c1)[C@]1(C(=O)N2)[C@H](c2ccccc2OCCO)N2[C@H](c3ccccc3)[C@H](c3ccccc3)OC(=O)[C@H]2[C@@H]1C(=O)O)C(=O)OC	0.622	-0.502 (inactive)	1.39 (inactive)	-5.13 (inactive)	1.96 (inactive)	2.98 (inactive)	0.84 (inactive)	0.905 (inactive)	-0.259	0.0533	0.117 (inactive)	0.791	0.386	-5.57 (inactive)	0.0449 (inactive)	0.426 (inactive)
COC(=O)C(CC#Cc1ccc2c(c1)[C@]1(C(=O)N2)[C@H](c2ccc(O)cc2)N2[C@H](c3ccccc3)[C@H](c3ccccc3)OC(=O)[C@H]2[C@@H]1C(=O)N1CCN(c2ncccn2)CC1)C(=O)OC	-0.0862	0.238 (inactive)	-1.02 (inactive)	0.0817 (inactive)	0.847 (inactive)	0.849 (inactive)	0.551 (inactive)	0.769 (inactive)	-3.92	-0.0668	0.655 (inactive)	0.826	-2.26	-1.65 (inactive)	-0.231 (inactive)	-0.514 (inactive)
C=CC[C@]1(C(N)=O)N=C(c2ccc(OCCCO)cc2)O[C@H]1c1ccccc1	-0.095	-0.496 (inactive)	-0.0113 (inactive)	0.867 (inactive)	0.248 (inactive)	-0.412 (inactive)	0.247 (inactive)	-0.875 (inactive)	-0.52	-0.0749	0.672 (inactive)	0.787	-1.09	-6.17 (inactive)	0.344 (inactive)	0.327 (inactive)
CC=CC(O)C1C=CC2C(=O)N(C)C(=O)C2N1N(c1ccccc1)c1ccccc1 (centres undefined)	0.0376	0.554 (inactive)	-0.505 (inactive)	1.13 (inactive)	-0.531 (inactive)	0.823 (inactive)	-1.15 (inactive)	-0.321 (inactive)	-0.905	0.0116	0.212 (inactive)	0.414	0.0212	-0.125 (inactive)	0.341 (inactive)	0.365 (inactive)
C=CCN1Cc2ccccc2[C@@H]2OC(c3ccc(OCCCO)cc3)=N[C@]2(CCS(=O)(=O)c2ccccc2)C1=O	0.277	1.28 (inactive)	-0.751 (inactive)	0.651 (inactive)	1.4 (inactive)	1.38 (inactive)	0.61 (inactive)	0.713 (inactive)	-0.764	-0.123	0.3 (inactive)	0.799	-2.3	-2.43 (inactive)	-0.386 (inactive)	-0.386 (inactive)
NCCCCCNC(=O)[C@H]1C[C@H]2C(=O)N3CCC[C@H]3C(=O)N2[C@H]1c1ccc(O)cc1	-0.0962	-0.0403 (inactive)	-0.225 (inactive)	-0.572 (inactive)	0.174 (inactive)	-0.835 (inactive)	-0.363 (inactive)	-0.39 (inactive)	-0.485	0.247	0.705 (inactive)	0.718	-0.0006	-2.09 (inactive)	-0.15 (inactive)	-0.265 (inactive)
C=CC[C@]1(C(=O)N2CCOCC2)N=C(c2ccc(OCCCO)cc2)O[C@H]1c1ccccc1N=[N+]=[N-]	0.101	-1.01 (inactive)	-0.454 (inactive)	0.846 (inactive)	-0.167 (inactive)	0.275 (inactive)	1.31 (inactive)	0.844 (inactive)	-0.266	0.179	0.821 (inactive)	0.75	-1.92	-4.01 (inactive)	-0.528 (inactive)	-0.67 (inactive)
O=C1O[C@@H](c2ccccc2)[C@@H](c2ccccc2)N2[C@@H](c3ccc(OCCO)cc3)[C@]3(C(=O)Nc4ccc(C#CC5=CCCCC5)cc43)[C@@H](C(=O)N3CCCCCCC3)[C@H]12	-0.399	0.593 (inactive)	0.0902 (inactive)	-0.73 (inactive)	1.77 (inactive)	0.911 (inactive)	-1.32 (inactive)	0.0745 (inactive)	0.152	0.642	1.43 (inactive)	0.679	-2.22	-15.4 (active)	0.201 (inactive)	0.474 (inactive)
